Source: the supplement of paper PMC3545927
The list shows a part of the results. The true hit rate is not given.

Biological target: furin, P09958
Experiment: furin cleavage Z-score vs untreated control; higher = more cleavage, active = 3.5 or more, inactive = 1 or less, 8 variable residues between constant flanks
Method in brief: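 In 50 mM HEPES pH 7.5 with CaCl2 and NaCl, purified furin was incubated with bead-anchored 8-mer peptide–cDNA fusions at 1:10 enzyme:substrate in 0.01 ml. Incubation times were 7.5, 15 and 30 min. DNA set free by cleavage was adapter-tagged by PCR and sequenced, with read counts taken as abundance. Log counts relative to furin-free reactions, after lowess adjustment and median absolute deviation scaling, form the cleavage Z-score.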

furin, P09958, sequence (P09958 whole entry): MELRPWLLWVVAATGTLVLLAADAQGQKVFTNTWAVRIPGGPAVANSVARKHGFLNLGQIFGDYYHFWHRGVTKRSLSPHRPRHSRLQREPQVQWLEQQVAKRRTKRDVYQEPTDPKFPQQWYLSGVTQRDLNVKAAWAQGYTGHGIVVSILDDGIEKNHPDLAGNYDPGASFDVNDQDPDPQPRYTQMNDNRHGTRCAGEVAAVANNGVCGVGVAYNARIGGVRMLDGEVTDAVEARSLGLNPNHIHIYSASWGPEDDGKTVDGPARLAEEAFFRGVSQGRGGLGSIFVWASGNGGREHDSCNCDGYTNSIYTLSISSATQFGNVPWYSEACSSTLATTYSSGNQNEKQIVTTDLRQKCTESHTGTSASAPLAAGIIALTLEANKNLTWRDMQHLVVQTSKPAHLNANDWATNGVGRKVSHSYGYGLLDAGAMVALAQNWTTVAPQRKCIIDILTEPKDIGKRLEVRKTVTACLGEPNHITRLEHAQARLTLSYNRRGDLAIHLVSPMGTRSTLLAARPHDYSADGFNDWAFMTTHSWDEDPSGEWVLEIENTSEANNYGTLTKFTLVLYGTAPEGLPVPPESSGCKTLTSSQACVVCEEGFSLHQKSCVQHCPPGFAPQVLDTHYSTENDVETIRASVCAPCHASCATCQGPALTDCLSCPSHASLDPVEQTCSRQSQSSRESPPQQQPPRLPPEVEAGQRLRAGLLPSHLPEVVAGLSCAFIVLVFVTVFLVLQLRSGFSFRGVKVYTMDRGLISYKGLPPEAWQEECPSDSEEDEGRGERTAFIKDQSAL

B1: HC880 (peptide)
chain: CAALMTGYTGAGNASASA
furin cleavage Z-score (7.5 min): -1.03 (inactive) | furin cleavage Z-score (15 min): -2.97 (inactive) | furin cleavage Z-score (30 min): -0.313 (inactive)

B2: HC2127 (peptide)
chain: CAEFVVCCSMAGNASASA
furin cleavage Z-score (7.5 min): -1.01 (inactive) | furin cleavage Z-score (15 min): 0.711 (inactive) | furin cleavage Z-score (30 min): -0.748 (inactive)

B3: HC2521 (peptide)
chain: CASTNCSAHLAGNASASA
furin cleavage Z-score (7.5 min): 1.3 | furin cleavage Z-score (15 min): -0.319 (inactive) | furin cleavage Z-score (30 min): 0.484 (inactive)

B4: HC1352 (peptide)
chain: CAESYSSMPPAGNASASA
furin cleavage Z-score (7.5 min): 0.813 (inactive) | furin cleavage Z-score (15 min): -0.573 (inactive) | furin cleavage Z-score (30 min): -0.906 (inactive)

B5: HC2106 (peptide)
chain: CAMDVVCCSMAGNASASA
furin cleavage Z-score (7.5 min): -0.103 (inactive) | furin cleavage Z-score (15 min): -0.752 (inactive) | furin cleavage Z-score (30 min): -0.482 (inactive)

B6: HC639 (peptide)
chain: CARDWAHNGLAGNASASA
furin cleavage Z-score (7.5 min): 0.358 (inactive) | furin cleavage Z-score (15 min): -0.707 (inactive) | furin cleavage Z-score (30 min): 0.626 (inactive)

B7: FS-2017 (peptide)
chain: CARGKRRREKAGNASASA
furin cleavage Z-score (7.5 min): -0.00549 (inactive) | furin cleavage Z-score (15 min): -0.584 (inactive) | furin cleavage Z-score (30 min): -1.52 (inactive)

B8: FS-2015 (peptide)
chain: CARGKRHATKAGNASASA
furin cleavage Z-score (7.5 min): 7.59 (active) | furin cleavage Z-score (15 min): 7.53 (active) | furin cleavage Z-score (30 min): 7.79 (active)

B9: FS-2019 (peptide)
chain: CARGKRYSYKAGNASASA
furin cleavage Z-score (7.5 min): 0.222 (inactive) | furin cleavage Z-score (15 min): 0.712 (inactive) | furin cleavage Z-score (30 min): 1.19

B10: WN1 (peptide)
chain: CAQRKRGGTAAGNASASA
furin cleavage Z-score (7.5 min): -1.04 (inactive) | furin cleavage Z-score (15 min): 0.079 (inactive) | furin cleavage Z-score (30 min): -0.249 (inactive)

B11: FS-2016 (peptide)
chain: CARGKRQATAAGNASASA
furin cleavage Z-score (7.5 min): 7.14 (active) | furin cleavage Z-score (15 min): 9.61 (active) | furin cleavage Z-score (30 min): 6.1 (active)

B12: HC485 (peptide)
chain: CAGERCDLEDAGNASASA
furin cleavage Z-score (7.5 min): 0.0125 (inactive) | furin cleavage Z-score (15 min): -0.597 (inactive) | furin cleavage Z-score (30 min): 0.387 (inactive)

B13: HC1465 (peptide)
chain: CASSYGFQYSAGNASASA
furin cleavage Z-score (7.5 min): 1.75 | furin cleavage Z-score (15 min): 0.0331 (inactive) | furin cleavage Z-score (30 min): -0.209 (inactive)

B14: HC1926 (peptide)
chain: CATTPCSGSMAGNASASA
furin cleavage Z-score (7.5 min): -0.191 (inactive) | furin cleavage Z-score (15 min): 0.357 (inactive) | furin cleavage Z-score (30 min): -1.65 (inactive)

B15: HC1588 (peptide)
chain: CAARDQLEQAAGNASASA
furin cleavage Z-score (7.5 min): 1.26 | furin cleavage Z-score (15 min): 0.408 (inactive) | furin cleavage Z-score (30 min): -0.23 (inactive)

B16: HC804 (peptide)
chain: CATGSPITYSAGNASASA
furin cleavage Z-score (7.5 min): -0.202 (inactive) | furin cleavage Z-score (15 min): -0.337 (inactive) | furin cleavage Z-score (30 min): -0.568 (inactive)

B17: FS-831 (peptide)
chain: CANAHRDKKSAGNASASA
furin cleavage Z-score (7.5 min): -0.25 (inactive) | furin cleavage Z-score (15 min): -0.94 (inactive) | furin cleavage Z-score (30 min): -2.16 (inactive)

B18: FS-39 (peptide)
chain: CAKGSRRKKSAGNASASA
furin cleavage Z-score (7.5 min): 5.36 (active) | furin cleavage Z-score (15 min): 4.72 (active) | furin cleavage Z-score (30 min): 4.1 (active)

B19: FS-802 (peptide)
chain: CAIFSRVKKSAGNASASA
furin cleavage Z-score (7.5 min): 3.99 (active) | furin cleavage Z-score (15 min): 2.87 | furin cleavage Z-score (30 min): 3.95 (active)

B20: FS-1485 (peptide)
chain: CASFDRKKKSAGNASASA
furin cleavage Z-score (7.5 min): -0.34 (inactive) | furin cleavage Z-score (15 min): -0.366 (inactive) | furin cleavage Z-score (30 min): -0.05 (inactive)

B21: FS-1358 (peptide)
chain: CALKHRVKKSAGNASASA
furin cleavage Z-score (7.5 min): 8.56 (active) | furin cleavage Z-score (15 min): 10.2 (active) | furin cleavage Z-score (30 min): 8.6 (active)

B22: FS-1376 (peptide)
chain: CAMIHRFWKSAGNASASA
furin cleavage Z-score (7.5 min): 0.282 (inactive) | furin cleavage Z-score (15 min): -1.21 (inactive) | furin cleavage Z-score (30 min): -1.26 (inactive)

B23: FS-736 (peptide)
chain: CAVPPRRKKSAGNASASA
furin cleavage Z-score (7.5 min): 3.36 | furin cleavage Z-score (15 min): 2.71 | furin cleavage Z-score (30 min): 4.45 (active)

B24: FS-1343 (peptide)
chain: CAIFSRCARSAGNASASA
furin cleavage Z-score (7.5 min): 0.568 (inactive) | furin cleavage Z-score (15 min): 0.619 (inactive) | furin cleavage Z-score (30 min): 1.19

B25: HC2444 (peptide)
chain: CAEIEVPCHRAGNASASA
furin cleavage Z-score (7.5 min): 1.1 | furin cleavage Z-score (15 min): 1.09 | furin cleavage Z-score (30 min): 0.798 (inactive)

B26: HC603 (peptide)
chain: CAVFDITKLLAGNASASA
furin cleavage Z-score (7.5 min): 0.928 (inactive) | furin cleavage Z-score (15 min): -0.333 (inactive) | furin cleavage Z-score (30 min): 0.0832 (inactive)

B27: FS-600 (peptide)
chain: CAKAARAKKIAGNASASA
furin cleavage Z-score (7.5 min): -0.438 (inactive) | furin cleavage Z-score (15 min): -0.00567 (inactive) | furin cleavage Z-score (30 min): -0.411 (inactive)

B28: HC1073 (peptide)
chain: CAAATAFVGAAGNASASA
furin cleavage Z-score (7.5 min): -1.28 (inactive) | furin cleavage Z-score (15 min): -0.663 (inactive) | furin cleavage Z-score (30 min): -0.282 (inactive)

B29: HC1060 (peptide)
chain: CASPLTTSQTAGNASASA
furin cleavage Z-score (7.5 min): 0.0213 (inactive) | furin cleavage Z-score (15 min): -0.739 (inactive) | furin cleavage Z-score (30 min): 0.362 (inactive)

B30: FS-414 (peptide)
chain: CAEPGREKKSAGNASASA
furin cleavage Z-score (7.5 min): -0.759 (inactive) | furin cleavage Z-score (15 min): 0.432 (inactive) | furin cleavage Z-score (30 min): -0.848 (inactive)

B31: FS-615 (peptide)
chain: CALSNRTMKSAGNASASA
furin cleavage Z-score (7.5 min): 1.04 | furin cleavage Z-score (15 min): -0.454 (inactive) | furin cleavage Z-score (30 min): 0.561 (inactive)

B32: HC2339 (peptide)
chain: CAEPPCHRPSAGNASASA
furin cleavage Z-score (7.5 min): 0.111 (inactive) | furin cleavage Z-score (15 min): -0.455 (inactive) | furin cleavage Z-score (30 min): -0.0572 (inactive)

B33: FS-829 (peptide)
chain: CAMLYRHKKSAGNASASA
furin cleavage Z-score (7.5 min): 0.949 (inactive) | furin cleavage Z-score (15 min): 1.65 | furin cleavage Z-score (30 min): 1.42

B34: FS-157 (peptide)
chain: CAEPKRIKKSAGNASASA
furin cleavage Z-score (7.5 min): 3.63 (active) | furin cleavage Z-score (15 min): 4.2 (active) | furin cleavage Z-score (30 min): 3.26

B35: FS-413 (peptide)
chain: CAEKARKGKSAGNASASA
furin cleavage Z-score (7.5 min): -1.2 (inactive) | furin cleavage Z-score (15 min): -1.61 (inactive) | furin cleavage Z-score (30 min): -0.85 (inactive)

B36: FS-176 (peptide)
chain: CALKARRKKSAGNASASA
furin cleavage Z-score (7.5 min): 7.34 (active) | furin cleavage Z-score (15 min): 8.84 (active) | furin cleavage Z-score (30 min): 7.56 (active)

B37: FS-803 (peptide)
chain: CAIKCRTKKSAGNASASA
furin cleavage Z-score (7.5 min): 1.77 | furin cleavage Z-score (15 min): 4.04 (active) | furin cleavage Z-score (30 min): 3.26

B38: FS-717 (peptide)
chain: CASFARIKKWAGNASASA
furin cleavage Z-score (7.5 min): -0.31 (inactive) | furin cleavage Z-score (15 min): -0.161 (inactive) | furin cleavage Z-score (30 min): 1.88

B39: HC1140 (peptide)
chain: CARLHQWISSAGNASASA
furin cleavage Z-score (7.5 min): 0.126 (inactive) | furin cleavage Z-score (15 min): -1.75 (inactive) | furin cleavage Z-score (30 min): -1.83 (inactive)

B40: FS-1651 (peptide)
chain: CARLYREKKSAGNASASA
furin cleavage Z-score (7.5 min): 0.828 (inactive) | furin cleavage Z-score (15 min): 2.77 | furin cleavage Z-score (30 min): 3.88 (active)

B41: HC1458 (peptide)
chain: CALYDVVTKLAGNASASA
furin cleavage Z-score (7.5 min): 0.188 (inactive) | furin cleavage Z-score (15 min): 0.0294 (inactive) | furin cleavage Z-score (30 min): -0.805 (inactive)

B42: HC1948 (peptide)
chain: CAWCTTPCSGAGNASASA
furin cleavage Z-score (7.5 min): 1.23 | furin cleavage Z-score (15 min): 0.244 (inactive) | furin cleavage Z-score (30 min): 1.72
